Assay results taken from the supplement of paper PMC11624193, “Coupling cellular drug-target engagement to downstream pharmacology with CeTEAM” (Nature Communications, 2024).
A number with no mark means an inactive call.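 The calls were made as follows: active = log2 fold change beyond 2 SD from the library mean after excluding viability outliers; inactive = within 2 SD.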

target: PARP1 L713F-nLuc biosensor (HCT116) (UniProt P09874); experiment: PARP1 L713F-nLuc/akaLuc ratio relative to DMSO control (biosensor stabilization) (fold change); higher = more PARP1 biosensor stabilization (target engagement / stabilizer), active = hit call of the paper; conditions: stock concentration (mM; final µM = stock mM x 1): 10; 24 h
Sequence (P09874 whole entry L713F, looked up): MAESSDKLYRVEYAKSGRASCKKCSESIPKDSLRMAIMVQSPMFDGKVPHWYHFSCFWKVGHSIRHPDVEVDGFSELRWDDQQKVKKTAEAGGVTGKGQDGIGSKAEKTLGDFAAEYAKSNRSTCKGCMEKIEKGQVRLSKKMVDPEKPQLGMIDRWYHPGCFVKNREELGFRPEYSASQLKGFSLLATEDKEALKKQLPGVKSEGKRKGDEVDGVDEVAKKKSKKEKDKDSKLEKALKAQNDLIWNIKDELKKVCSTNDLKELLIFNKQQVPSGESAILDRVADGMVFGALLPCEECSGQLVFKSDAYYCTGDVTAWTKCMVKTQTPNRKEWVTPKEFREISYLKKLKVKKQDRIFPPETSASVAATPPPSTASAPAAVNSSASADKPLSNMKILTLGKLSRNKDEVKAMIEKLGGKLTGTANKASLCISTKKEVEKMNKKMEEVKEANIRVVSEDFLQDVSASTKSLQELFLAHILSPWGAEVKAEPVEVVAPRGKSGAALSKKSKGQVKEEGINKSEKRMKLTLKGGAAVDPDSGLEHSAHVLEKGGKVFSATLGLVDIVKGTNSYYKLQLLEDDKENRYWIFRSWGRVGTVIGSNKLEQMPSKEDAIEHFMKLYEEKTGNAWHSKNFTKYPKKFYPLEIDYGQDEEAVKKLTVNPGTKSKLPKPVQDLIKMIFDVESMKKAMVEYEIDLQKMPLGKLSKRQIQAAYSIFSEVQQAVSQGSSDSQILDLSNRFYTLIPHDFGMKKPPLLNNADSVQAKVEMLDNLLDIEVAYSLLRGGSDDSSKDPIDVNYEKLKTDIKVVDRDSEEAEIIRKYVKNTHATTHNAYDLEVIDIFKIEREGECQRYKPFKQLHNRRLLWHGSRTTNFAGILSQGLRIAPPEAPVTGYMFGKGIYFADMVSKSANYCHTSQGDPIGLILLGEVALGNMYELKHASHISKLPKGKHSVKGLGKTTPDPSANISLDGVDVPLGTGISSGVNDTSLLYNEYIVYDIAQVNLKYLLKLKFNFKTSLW

| SMILES | PARP1 L713F-nLuc/akaLuc ratio |
| --- | --- |
| COC(=O)c1ccc2c(c1)NC(=O)/C2=C(\Nc1ccc(N(C)C(=O)CN2CCN(C)CC2)cc1)c1ccccc1 [Nintedanib (BIBF 1120)] | 0.6 |
| CCN(CC)CCCC[C@H](NC(=O)[C@H](CC(C)C)NC(=O)[C@H](C)NC(=O)[C@H](Cc1ccccc1)NC(=O)c1ccc(C(C)(C)C)cc1)C(=O)N[C@@H](CO)C(=O)OC | 1.47 |
| C=CC(=O)Nc1cccc(Nc2nc(Nc3ccc(N4CCN(C(C)=O)CC4)cc3OC)ncc2C(F)(F)F)c1 [Rociletinib (CO-1686, AVL-301)] | 0.886 |
| CCN(CC)CCNC(=O)c1c(C)[nH]c(/C=C2\C(=O)Nc3ccc(-c4csc(-c5ccccc5)n4)cc32)c1C [Amcasertib (BBI503)] | 0.885 |
| O=C1NC(=O)/C(=C\c2cccc(C(F)(F)F)c2)S1 | 0.962 |
| N[C@H]1C[C@@H]1c1ccc(-c2cccc(O)c2)cc1 | 0.692 |
| C[C@@H](Nc1cc(F)cc(F)c1)c1cc(C(=O)N(C)C)cc2c(=O)cc(N3CCOCC3)oc12 | 0.667 |
| CN1CCN(c2nc(C3=C(c4c[nH]c5ccccc45)C(=O)NC3=O)c3ccccc3n2)CC1 [Sotrastaurin] | 1.31 |
| N#CCC1(n2cc(-c3ncnc4[nH]ccc34)cn2)CN(C2CCN(C(=O)c3ccnc(C(F)(F)F)c3F)CC2)C1 [Itacitinib adipate] | 1.05 |
| CC(CC(=O)C[C@@H](C)[C@H]1CC(=O)[C@@]2(C)C3=C(C(=O)C[C@]12C)[C@@]1(C)CCC(=O)C(C)(C)[C@@H]1C[C@@H]3O)C(=O)O (stereo partly drawn) [Ganoderic acid D] | 0.929 |
| CN(C)CCCNC(=O)c1ccc(-c2cc(O)c3ncccc3c2)cc1 | 0.5 |
| O=c1cc(O)cc(/C=C/c2ccc(O)c(O)c2)o1 [Hispidin] | 1.19 |
| CN(C)CCCn1cc(C2=C(c3c[nH]c4ccccc34)C(=O)NC2=O)c2ccccc21 [Bisindolylmaleimide I] | 26.8 (active) |
| CC(C)(C#N)c1cc(Cn2cncn2)cc(C(C)(C)C#N)c1 [Anastrozole] | 0.888 |
| Cc1nc(Nc2cnn(C3CCNCC3)c2)nc2c1N(C)C(=O)c1cc3ccccc3cc1N2C | 0.761 |
| C[C@@H]1COCCN1c1cc(C2([S@](C)(=N)=O)CC2)nc(-c2cc[nH]c3nccc2-3)n1 | 1.79 |
| Cc1ccc(Nc2nccc(N(C)c3ccc4c(C)n(C)nc4c3)n2)cc1S(N)(=O)=O [Pazopanib] | 1.33 |
| O=c1ncn2nc(Sc3ccc(F)cc3F)ccc2c1-c1c(Cl)cccc1Cl | 0.808 |
| NC(=O)c1cccc2[nH]c(-c3ccc(C4CCCN4)cc3F)nc12 (stereo not drawn) | 4.24 (active) |

| SMILES | PARP1 L713F-nLuc/akaLuc ratio |
| --- | --- |
| O=C(O)c1c[nH]c2cc(Cl)c(-c3ccc(C4(O)CCC4)cc3)cc12 | 0.446 |
| Cc1ncccc1-c1cnc(NCc2c(F)ccc3c2CCO3)n2cnnc12 | 1.39 |
| CO[C@H]1C(=O)[C@]2(C)[C@@H](OC)C[C@H]3OC[C@@]3(OC(C)=O)[C@H]2[C@H](OC(=O)c2ccccc2)[C@]2(O)C[C@H](OC(=O)[C@H](O)[C@@H](NC(=O)OC(C)(C)C)c3ccccc3)C(C)=C1C2(C)C [Cabazitaxel] | 1.2 |
| CN(c1ccccc1)c1ccc2c(c1)CCC[C@H]2CNc1cnccc1C(=O)O | 0.387 |
| O=C1CCc2c(ccc3ccccc23)O1 [Splitomicin] | 0.895 |
| C=CC(=O)N1C[C@H](Nc2ncnc3[nH]ccc23)CC[C@@H]1C [Ritlecitinib] | 1.01 |
| CCC(Sc1nnc2c(n1)[nH]c1ccccc12)C(=O)N1c2ccccc2Sc2ccccc21 (stereo not drawn) [Inauhzin] | 0.33 (active) |
| CNc1cc(Nc2cccn(-c3ccccn3)c2=O)nn2c(C(=O)N[C@@H]3C[C@@H]3F)cnc12 | 0.72 |
| CNc1nc(Nc2cn(C(C)(C)C#N)nc2C)ncc1C(F)(F)F | 0.811 |
| CCCCNc1ncc(C(=O)NCc2ccc(-n3ccnc3)cc2)c(NC2CCC(O)CC2)n1 (stereo not drawn) | 0.954 |
| COc1ccc(Cn2ccc3ccc(C(=O)NO)cc32)cc1 | 1.04 |
| O=C(c1cccc(Cl)c1F)N1CCN(Cc2cccc(Nc3nccs3)n2)CC1 | 1.61 |
| CCNC(=O)CCC/C=C\C[C@@H]1[C@@H](/C=C/[C@@H](O)CCc2ccccc2)[C@H](O)C[C@@H]1O [Bimatoprost] | 0.942 |
| C[C@]12CCCN1CC1=NNC(=O)c3cc(F)cc4[nH]c2c1c34 [Pamiparib] | 5.97 (active) |
| Cc1nn(C)cc1-c1nc2c(N3CCN(Cc4ccc(Cl)cc4)CC3)c(Cl)cnc2[nH]1 | 0.979 |
| C/C=C(\CC[C@@H](C)[C@H]1CC[C@H]2[C@@H]3CC=C4C[C@@H](O)CC[C@]4(C)[C@H]3CC[C@]12C)C(C)C [Fucosterol] | 1.04 |
| O=c1c(O)c(-c2ccc(O)c(O)c2)oc2cc(O)ccc12 [Fisetin] | 0.701 |
| O=C(c1cncc(Br)c1)N1CCC(N2CCCC2)CC1 | 1.73 |
| O=c1[nH]c(Oc2cnn(Cc3ccccc3)c2)nc2cnccc12 | 0.946 |
